IL-1B inflam inh: qHTS for Inhibitors of Inflammasome Signaling: IL-1-beta AlphaLISA Primary Screen | THP-1 LPS/ATP IL-1B secretion, AlphaLISA, 16 h; stronger effect = lower value | activity change, % at 57.5 µM | hit rate 4.7% among 360,000; in the data active = activity change below about -50%; inconclusive = mostly about -30% to -49%
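THP-1 cells pretreated 1 hr with compounds (up to 57.5 uM final), then stimulated with LPS (250 ng/mL final) plus ATP (1.25 mM final); secreted IL-1B measured by AlphaLISA after 16 hr, decreased signal indicating inhibition.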
DT40 TDP1 CPT: qHTS for Inhibitors of human tyrosyl-DNA phosphodiesterase 1 (TDP1): qHTS in cells in presence of CPT; chicken DT40 Tdp1-/-;hTDP1 cells + 20 nM CPT, ATP luminescence, 48 h; Potency, µM (titrated, usually from 46.2 µM), without a hit: top-dose activity change, negative = growth inhibition, hits mostly inhibitors; hit rate 12% among 420,000; note: potency is the fitted concentration of half-maximal effect; nearly all actives have a fitted effect of over 55% in size
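Chicken DT40 Tdp1-/- cells stably complemented with human TDP1 were seeded at 400 cells/well in medium containing 20 nM camptothecin, exposed to pin-transferred compounds, and grown at 37 °C for at least 48 hr. Viability was read as ATP luminescence.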
12-LOX inh: Primary qHTS assay for inhibitors of human arachidonate 12S-lipoxygenase (ALOX12): Round 2; purified 12hLO, xylenol orange hydroperoxide absorbance; Potency, µM (highest dose often 108 µM), for inactives: at the highest dose activity change, negative = inhibition, most hits filed as inhibitors; Polyunsaturated fatty acid lipoxygenase ALOX12 (Homo sapiens), P18054; AID 1671190, 2021; hit rate 1.1% among 580,000; note: potency is the fitted concentration of half-maximal effect
Target sequence (P18054 whole entry, looked up): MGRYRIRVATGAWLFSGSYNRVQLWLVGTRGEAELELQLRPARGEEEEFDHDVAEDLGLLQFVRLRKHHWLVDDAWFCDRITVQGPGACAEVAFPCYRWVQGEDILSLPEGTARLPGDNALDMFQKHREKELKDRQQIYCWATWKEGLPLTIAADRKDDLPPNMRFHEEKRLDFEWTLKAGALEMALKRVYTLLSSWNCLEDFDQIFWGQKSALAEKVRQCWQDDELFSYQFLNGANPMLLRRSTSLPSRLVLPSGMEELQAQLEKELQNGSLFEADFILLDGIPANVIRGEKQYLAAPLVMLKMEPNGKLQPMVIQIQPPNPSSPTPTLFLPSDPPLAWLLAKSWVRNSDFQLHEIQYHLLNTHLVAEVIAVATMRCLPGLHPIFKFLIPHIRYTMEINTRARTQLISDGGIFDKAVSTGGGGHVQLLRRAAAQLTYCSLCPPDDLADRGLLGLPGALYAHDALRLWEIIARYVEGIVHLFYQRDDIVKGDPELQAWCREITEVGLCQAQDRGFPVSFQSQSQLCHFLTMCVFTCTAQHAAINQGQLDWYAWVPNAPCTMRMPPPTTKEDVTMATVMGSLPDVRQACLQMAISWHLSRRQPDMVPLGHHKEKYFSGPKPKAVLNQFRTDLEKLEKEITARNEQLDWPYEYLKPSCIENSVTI
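Purified human 12hLO at 150 nM in 25 mM Hepes, 0.01% Triton X-100, pH 7.0, preincubated 15 min at room temperature with compound. Reaction started with 40 uM arachidonic acid, 30 min at room temperature. Hydroperoxide measured by Fe-xylenol orange, 573/405 nm absorbance ratio.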
DT40 TDP1 no CPT: qHTS for Inhibitors of human tyrosyl-DNA phosphodiesterase 1 (TDP1): qHTS in cells in absence of CPT | DT40 Tdp1-/- hTDP1 cells, no CPT, ATP luminescence, 48 h | Potency, µM (doses to about 46.2 µM), for the others: at the top dose activity change, negative = growth inhibition, actives largely listed as inhibitors | hit rate 15% among 420,000 | AID 686978, 2013; note: potency is the fitted concentration of half-maximal effect; nearly all actives have a fitted effect of over 55% in size
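A cellular qHTS used chicken DT40 cells lacking endogenous Tdp1 but carrying stably transfected human TDP1. Compounds were applied without camptothecin, and cell growth kinetics were judged by ATP-dependent luminescence after ≥48 hr.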
HT1080-NT tox: qHTS for induction of synthetic lethality in tumor cells producing 2HG: qHTS for the HT-1080-NT fibrosarcoma cell line; Potency, µM (titrated, usually from 46.1 µM), for inactives: at the top dose activity, negative = less viability, usual class: cytotoxic; AID 686970, 2013; hit rate 1.6% among 360,000; HT-1080-NT fibrosarcoma viability, CellTiter-Glo ATP luminescence, 48 h;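 note: NT is the 2HG producing partner of a matched IDH1 knockdown line; potency is the fitted concentration of half-maximal effect; 0% = DMSO-treated cells and -100% = media-only wells without cells; nearly all actives have a fitted effect of over 55% in size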
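Viability by CellTiter-Glo luminescence after 48 h compound exposure at 37C of HT-1080-NT cells (750/well, RPMI, 5% FBS). % activity scaled between DMSO wells and medium-only wells, then curve-fitted and categorized by curve class.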
HT1080 IDH1KD tx: qHTS for induction of synthetic lethality in tumor cells producing 2HG: qHTS for the HT-1080-IDH1KD cell line; AID 686971, 2013; HT-1080 IDH1 knockdown viability, ATP luminescence, 48 h; Potency, µM (titrated, usually from 46.1 µM), for the others: at the highest dose activity, negative = toxicity, actives largely listed as cytotoxic; hit rate 2% among 360,000;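 note: potency is the fitted concentration of half-maximal effect; 0% = DMSO wells and -100% = cell-free medium wells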
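In this qHTS, HT-1080 cells depleted of IDH1 are exposed for 48 h at 37 °C to compound titrations. Toxicity is scored from CellTiter-Glo luminescence, with DMSO as full viability and medium alone as none.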
* hit, by the source's call; ? = inconclusive; . = no result shown; [ ] = dose if it differs, or a comment. This is one part of a sample in which hits are shown more often than they occur. Unless noted, calls come from the whole dose curve; as a rule, active = well fitted curve in the direction sought with a large enough effect; inconclusive = small, poorly fitted or top-dose-only effect, or another doubt; inactive = no such curve, though single readings can be large; an effect the other way counts as inactive or inconclusive. Unless noted, % is set by controls: 0 for no effect and ±100 for the full control effect.

SMILES	IL-1B inflam inh	DT40 TDP1 CPT	12-LOX inh	DT40 TDP1 no CPT	HT1080-NT tox	HT1080 IDH1KD tx
CCC/C=C/c1ccc(CN2C(C(C)C)C(=O)N(Cc3cn(CCC4OCCO4)nn3)CCS2(=O)=O)cc1 (stereo not given)	-12	?	?	13µM*	?	?
Nc1cc2c(cc1Br)-c1ccccc1C2=NO	-105*	26µM*	-5%	?	3%	-31%
COc1ccc(C(c2sc3ncnn3c2O)N2CCN(c3ccccc3F)CC2)cc1OC (stereo not given)	-3	12µM*	20%	21µM*	-1%	-5%
CCN(CC)C(=O)[C@H]1C[C@H](CC(=O)NCCCn2ccnc2)C(=O)N2CCc3c([nH]c4ccc(Cl)cc34)[C@]12C	-2	?	47%	?	-2%	-2%
CC(=O)Nc1ccc(C(=O)OCC(=O)NCc2ccccc2)cc1	33	?	-12%	21µM*	?	26µM*
O=C1N(Cc2cccc(C(F)(F)F)c2)c2ccccc2S(=O)(=O)N1c1cccc(Cl)c1	.	?	-18%	?	.	.
CCOCN(C(=O)Cn1cnc2ccccc21)c1c(C)cccc1CC	24	21µM*	-8%	23µM*	-11%	-10%
CCOc1ccc(NC(=O)c2ccc3nccnc3c2)cc1	10	?	-17%	?	0%	-7%
O=C1C2C3C=CC(CO)(O3)C2C(=O)N1c1ccccc1-c1ccccc1 (stereo not given)	-82*	2.6µM*	.	4.1µM*	3.2µM*	1.6µM*
CC(C)C1=NN(C(=O)c2ccccc2)C(O)(C(C)(C)C)C1 (stereo not given)	6	?	-12%	6.5µM*	11%	13%
Cn1ncc2c(Nc3ccccc3)nc(N3CCN(C(=O)c4ccco4)CC3)nc21	.	.	-25%	.	.	.
Cc1cc(C(=O)CSc2cccc[n+]2[O-])c(C)n1-c1ccc(OC(F)F)cc1	9	21µM*	15%	?	-9%	-16%
O=C(Cc1ccccc1)NCc1ccc2c(c1)OCO2	0	-6%	-10%	-5%	-4%	-3%
COc1cc(-c2nc3ccccn3c2NCc2ccccc2)ccc1SC1CCCCC1	-29	26µM*	.	?	?	?
Cc1ccc(S(=O)(=O)N2CCC(n3cnnc3-c3ccccc3)CC2)cc1C	.	.	5%	.	.	.
C=C(C)CNC(=S)N/N=C(\C)c1ccc(OC)cc1	0	3.7µM*	?	2.9µM*	9%	2%
O=C(CCCN1C(=O)/C(=C/c2ccccc2Cl)SC1=S)N1CCOCC1	?	?	1%	16µM*	-6%	-1%
O=C(Oc1cccc2cccnc12)c1ccco1	34	?	493%	21µM*	-21%	-15%
Cc1ccc(NC(=O)Cn2nnc(-c3nc(-c4ccc(C)cc4)no3)c2N)cc1	.	.	-52%	.	.	.
Cc1cccc(C(=O)NNC(=O)c2ccccc2O)c1	32	?	0%	21µM*	-27%	?
Cc1nc(N)sc1C(=O)N/N=C/c1ccccc1[N+](=O)[O-]	.	.	-9%	.	.	.
C=CCOc1ccc(C2NC(=S)NC3=C2CCc2ccccc23)cc1 (stereo not given)	27	?	?	?	-3%	-24%
CCOC(=O)CNC(=S)N(Cc1ccco1)Cc1ccccc1Cl	-14	?	-3%	7%	8%	-2%
Cc1ccc(NC(=O)Cn2c(=O)n(CC(=O)NCCc3ccccc3)c(=O)c3ccccc32)cc1	.	-25%	-16%	-14%	.	.
CC(C)C(=O)N1Cc2ccccc2OC2(CCN(C(C)C)CC2)C1	.	.	9%	.	.	.
SMILES	IL-1B inflam inh	DT40 TDP1 CPT	12-LOX inh	DT40 TDP1 no CPT	HT1080-NT tox	HT1080 IDH1KD tx
COCCNC(=O)c1ccc(-c2ccc(OC)cc2C)c2ccoc12	-30	?	19%	?	-63%	-16%
N=c1n(N)c2ccccc2n1CC(=O)c1ccc(Br)cc1	-94*	23µM*	0%	21µM*	?	?
Cc1ccc(C)c(C(=O)CSc2nc3ccccc3c(=O)[nH]2)c1	1	2%	-4%	?	-5%	3%
CCC(Sc1nc2n[nH]c(C)c2c(=N)n1-c1cc(Cl)ccc1C)C(=O)N1CCOCC1 (stereo not given)	-14	?	-8%	12µM*	-21%	?
COC(=O)N/N=C/c1c(C)c(C(=O)c2ccc(F)cc2)n2ccccc12	4	?	-7%	?	-1%	?
O=C(CSc1nc2c([nH]c3ccccc32)c(=O)n1-c1ccccc1F)Nc1ccccc1C(F)(F)F	.	16µM*	0%	21µM*	.	.
